Measurements: PubChem BioAssay (Tox21)
Inconclusive results are not listed. Activity calls are given as the source filed them. Unless noted, calls come from the whole dose curve. Peptide text beside a SMILES is read from it.

Legend:
[1] = target: Gonadotropin-releasing hormone receptor (Homo sapiens) (UniProt P30968); assay: Human gonadotropin-releasing hormone receptor (GnRHR) small molecule agonists, calcium flux assay in GnRHR-HEK293 cells (AID 1920063); note: nearly all actives have a fitted effect of over 35% in size
Chain of Gonadotropin-releasing hormone receptor (Homo sapiens) (P30968 whole entry, looked up): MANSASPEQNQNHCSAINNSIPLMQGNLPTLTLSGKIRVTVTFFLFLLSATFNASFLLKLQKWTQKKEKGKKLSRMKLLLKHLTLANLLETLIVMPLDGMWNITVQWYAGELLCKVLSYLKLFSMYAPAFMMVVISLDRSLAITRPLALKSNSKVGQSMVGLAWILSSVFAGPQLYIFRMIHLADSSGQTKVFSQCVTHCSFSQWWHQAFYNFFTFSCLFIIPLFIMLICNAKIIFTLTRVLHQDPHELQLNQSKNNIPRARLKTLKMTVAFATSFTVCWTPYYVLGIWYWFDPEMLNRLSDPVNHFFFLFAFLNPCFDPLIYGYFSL
Procedure, shortened: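 Calcium flux, agonist mode, human GnRHR stably integrated in HEK293; dye 1 h at 37 C before compound; Ex/Em=480/540 kinetic read, 3 min; 15 concentrations, triplicate.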

[2] = target: KiSS-1 receptor (Homo sapiens) (UniProt Q969F8); assay: Human kisspeptin (KISS1R) small molecule agonists, calcium flux assay in KISS1R-HEK293 cells (AID 1920064; active = well fitted curve in the direction sought with a large enough effect in the repeat runs; an effect the other way counts as inactive or inconclusive)
Chain of KiSS-1 receptor (Homo sapiens) (Q969F8 whole entry, looked up): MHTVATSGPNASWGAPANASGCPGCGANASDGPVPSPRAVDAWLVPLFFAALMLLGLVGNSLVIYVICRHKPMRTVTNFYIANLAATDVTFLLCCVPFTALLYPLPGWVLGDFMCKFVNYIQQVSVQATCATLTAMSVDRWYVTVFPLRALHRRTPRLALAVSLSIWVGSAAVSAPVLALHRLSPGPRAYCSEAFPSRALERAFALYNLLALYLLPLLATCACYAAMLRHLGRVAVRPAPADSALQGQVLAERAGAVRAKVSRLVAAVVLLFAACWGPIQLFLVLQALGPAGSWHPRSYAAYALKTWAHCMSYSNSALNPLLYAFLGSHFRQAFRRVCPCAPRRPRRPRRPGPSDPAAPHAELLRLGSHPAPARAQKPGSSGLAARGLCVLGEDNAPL
Procedure, shortened: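 Triplicate 15-concentration series were applied to dye-loaded human KISS1R HEK293 cells, and agonist-evoked calcium fluorescence was captured for 3 min.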

[3] = G protein-coupled receptor (GPCR) small molecule agonists, calcium flux assay: HEK293 wild type cell line counter screen (AID 1920065)
Procedure, shortened: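 Non-specific calcium responders were flagged by adding DMSO-dissolved compounds to dye-loaded cells and reading 480/540 nm fluorescence each second for 3 min; ATP served as positive control.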

[4] = p53 small molecule agonists, cell-based qHTS assay with human liver microsomes (AID 1963577);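 note: p53 response element beta-lactamase reporter cells with liver microsomes plus NADPH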
Procedure, shortened: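 Metabolically competent format: test substances, human liver microsomes and NADPH (both 0.5 mg/mL final) incubated with p53RE-bla cells 16 h at 37 C. Beta-lactamase reporter signal then quantified by fluorescence.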

[5] = p53 small molecule agonists, cell-based qHTS assay with rat liver microsomes (AID 1963578)
Procedure, shortened: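 Each plate received p53RE-bla cells, then compound, then rat liver microsomes and NADPH (both 0.5 mg/mL final). Plates were held 16 h at 37 C, and beta-lactamase activity was detected with LiveBLAzer over 2 h.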

[6] = p53 small molecule agonists, cell-based qHTS assay with human liver microsomes: qHTS cell viability counter screen (AID 1963579); note: nearly all actives have a fitted effect of over 45% in size
Procedure, shortened: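 Tox21 library compounds, delivered from DMSO stocks, were tested on p53RE-bla cells together with 0.5 mg/mL human liver microsomes and 0.5 mg/mL NADPH (final) over 16 h at 37 C; CellTiter-Glo luminescence served as the cytotoxicity measure.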

[7] = p53 small molecule agonists, cell-based qHTS assay with rat liver microsomes: qHTS cell viability counter screen (AID 1963580); note: nearly all actives have a fitted effect of over 45% in size
Procedure, shortened: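 After the beta-lactamase ratio was read, CellTiter-Glo was added to the same wells and luminescence measured at 30 min; cells had been treated 16 h at 37 C with compounds, rat liver microsomes and NADPH (0.5 mg/mL final each).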

[8] = p53 small molecule agonists, cell-based qHTS assay: qHTS cell viability counter screen (AID 1963581); note: nearly all actives have a fitted effect of over 45% in size
Procedure, shortened: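 Multiplexed with the reporter read, a CellTiter-Glo step (30 min, room temperature) gauges ATP-based viability of HCT-116 p53RE-bla cells after 16 h compound incubation at 37 C.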

[9] = p53 small molecule agonists, cell-based qHTS assay (AID 1963582; active = well fitted activation curve with a large enough effect in the signal ratio in the repeat runs, not every such curve was filed as active; the % refers to the signal ratio)
Procedure, shortened: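 Beta-lactamase reporter cells (p53RE-bla) treated with compounds for 16 h at 37 C; FRET substrate, 2 h, room temperature; fluorescence intensity.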

[10] = target: 5-hydroxytryptamine receptor 2A (Homo sapiens) (UniProt P28223); assay: 5-hydroxytryptamine receptor 2A (HTR2A) small molecule antagonists, cell-based qHTS assay (AID 1963586); note: nearly all actives have a fitted effect of over 45% in size
Chain of 5-hydroxytryptamine receptor 2A (Homo sapiens) (P28223 whole entry, looked up): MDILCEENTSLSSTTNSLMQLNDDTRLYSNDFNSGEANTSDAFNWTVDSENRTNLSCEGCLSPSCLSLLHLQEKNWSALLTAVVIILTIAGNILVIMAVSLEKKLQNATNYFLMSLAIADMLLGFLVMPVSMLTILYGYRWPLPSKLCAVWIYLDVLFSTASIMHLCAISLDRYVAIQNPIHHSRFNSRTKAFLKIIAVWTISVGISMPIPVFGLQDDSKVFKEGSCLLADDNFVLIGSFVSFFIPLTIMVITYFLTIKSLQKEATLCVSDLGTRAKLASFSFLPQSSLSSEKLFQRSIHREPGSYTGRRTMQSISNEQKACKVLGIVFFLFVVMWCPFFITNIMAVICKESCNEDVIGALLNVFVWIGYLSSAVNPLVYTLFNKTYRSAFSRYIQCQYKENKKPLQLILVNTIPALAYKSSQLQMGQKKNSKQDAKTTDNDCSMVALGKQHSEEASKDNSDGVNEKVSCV
Procedure, shortened: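 CHO cells stably expressing human HTR2A were plated for 18 h at 37 C, then loaded with calcium dye for 1 h. Compounds were preincubated 5 min at room temperature before DOI (4 nM solution) was added. Kinetic fluorescence was read for 3 min.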

[11] = target: 5-hydroxytryptamine receptor 2A (Homo sapiens) (UniProt P28223); assay: 5-hydroxytryptamine receptor 2A (HTR2A) small molecule agonists, cell-based qHTS assay (AID 1963587); note: nearly all actives have a fitted effect of over 30% in size
Procedure, shortened: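 CHO cells stably expressing human HTR2A, plated 18 h, loaded with calcium dye 1 h at 37 C. Agonist mode: compounds added and intracellular calcium fluorescence recorded kinetically for 2 min at 1 sec intervals.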

[12] = target: Muscarinic acetylcholine receptor M1 (Homo sapiens) (UniProt P11229); assay: Cholinergic receptor muscarinic 1 (CHRM1) small molecule antagonists, cell-based qHTS assay (AID 1963588); note: nearly all actives have a fitted effect of over 40% in size
Chain of Muscarinic acetylcholine receptor M1 (Homo sapiens) (P11229 whole entry, looked up): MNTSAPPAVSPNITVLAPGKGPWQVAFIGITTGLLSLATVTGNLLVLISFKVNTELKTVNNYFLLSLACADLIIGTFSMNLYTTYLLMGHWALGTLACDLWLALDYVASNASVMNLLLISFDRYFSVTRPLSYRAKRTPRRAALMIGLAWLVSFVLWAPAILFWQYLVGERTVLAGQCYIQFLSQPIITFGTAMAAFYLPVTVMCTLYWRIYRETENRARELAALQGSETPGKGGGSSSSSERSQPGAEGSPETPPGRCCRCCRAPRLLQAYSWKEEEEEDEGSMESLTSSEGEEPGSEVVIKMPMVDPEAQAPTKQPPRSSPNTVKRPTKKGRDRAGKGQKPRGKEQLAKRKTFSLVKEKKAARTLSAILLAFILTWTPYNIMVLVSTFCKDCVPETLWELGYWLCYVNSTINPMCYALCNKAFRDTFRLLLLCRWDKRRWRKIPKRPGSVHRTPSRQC
Procedure, shortened: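 Compounds were tested at 15 concentrations in three independent runs. Dye-loaded CHRM1-CHO cells were exposed 5 min at room temperature before stimulation by acetylcholine added at 50nM. Intracellular calcium was read kinetically on FDSS for 3 min.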

[13] = target: Muscarinic acetylcholine receptor M1 (Homo sapiens) (UniProt P11229); assay: Cholinergic receptor muscarinic 1 (CHRM1) small molecule agonists, cell-based qHTS assay (AID 1963589); note: nearly all actives have a fitted effect of over 35% in size
Procedure, shortened: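 qHTS, 15-point titration, 3 independent runs: compounds pin-transferred onto dye-loaded CHRM1-CHO cells (human M1), calcium fluorescence followed every second to detect agonism.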

[14] = cAMP Responsive Elements (CRE) small molecule agonists, cell-based qHTS assay (AID 1963590)
Procedure, shortened: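 Quantitative HTS for CRE agonists: HEK 293T CRE-bla cells, overnight plating, 3 h compound incubation at 37 C/5% CO2, then 2 h room-temperature LiveBLAzer B/G FRET substrate loading.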

[15] = cAMP Responsive Elements (CRE) small molecule antagonists, cell-based qHTS assay (AID 1963591; active = well fitted inhibition curve with a large enough effect in the signal ratio in the repeat runs, not every such curve was filed as active; the % refers to the signal ratio)
Procedure, shortened: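 Fluorescence intensity from cleaved LiveBLAzer B/G substrate (2 h, room temperature) quantified CRE-bla activity in HEK 293T cells exposed 3 h to compound with 0.25 uM final NKH477.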

[16] = target: Beta-2 adrenergic receptor (Homo sapiens) (UniProt P07550); assay: Adrenergic beta2 receptor (ADRB2) small molecule antagonists, cell-based qHTS assay (AID 1963592); note: series mostly up to about 92 µM; nearly all actives have a fitted effect of over 50% in size
Chain of Beta-2 adrenergic receptor (Homo sapiens) (P07550 whole entry, looked up): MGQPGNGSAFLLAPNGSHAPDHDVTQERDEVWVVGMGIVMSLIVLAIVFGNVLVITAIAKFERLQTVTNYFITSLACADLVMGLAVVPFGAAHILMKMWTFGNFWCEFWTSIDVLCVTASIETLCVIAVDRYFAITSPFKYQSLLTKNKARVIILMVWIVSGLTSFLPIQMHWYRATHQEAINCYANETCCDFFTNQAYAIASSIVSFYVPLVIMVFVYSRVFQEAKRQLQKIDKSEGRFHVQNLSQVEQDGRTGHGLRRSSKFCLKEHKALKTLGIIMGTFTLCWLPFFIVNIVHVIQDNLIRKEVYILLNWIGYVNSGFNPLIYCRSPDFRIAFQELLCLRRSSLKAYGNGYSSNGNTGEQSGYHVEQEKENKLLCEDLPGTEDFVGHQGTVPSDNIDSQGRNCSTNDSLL
Procedure, shortened: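 Assay format: CHO-ADRB2 cells, 18-20hr seeding at 37C/5% CO2, then compound plus 1nM isoproterenol agonist mix for 0.5hr RT. Homogeneous time-resolved fluorescence cAMP detection after 1hr, expressed as 665/615 nm ratio.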

[17] = target: Beta-2 adrenergic receptor (Homo sapiens) (UniProt P07550); assay: Adrenergic beta2 receptor (ADRB2) small molecule agonists, cell-based qHTS assay (AID 1963593);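 note: CHO cells stably overexpressing human ADRB2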
Procedure, shortened: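 CHO cells stably over-expressing ADRB2 were plated overnight at 37C, then dosed with compounds plus a stimulation mix containing 100uM IBMX and 25uM Ro-20-1724 for 0.5hr at room temperature. cAMP was measured by HTRF competition, 1hr.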

[18] = Nuclear factor erythroid 2-related factor 2/antioxidant responsive element (Nrf2/ARE) small molecule agonists: qHTS cell viability counter screen in human keratinocytes (AID 1919968; active = well fitted curve in the direction sought with a large enough effect in the repeat runs; an effect the other way counts as inactive or inconclusive; note: nearly all actives have a fitted effect of over 55% in size)
Procedure, shortened: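 Parallel cytotoxicity read: KeratinoSens HaCaT cells, compound treatment 23 h, viability by CellTiter-Fluor fluorescence 1 h post-reagent.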

[19] = target: D(2) dopamine receptor (Homo sapiens) (UniProt P14416); assay: Dopamine D2 receptor (DRD2) small molecule agonists, cell-based qHTS assay (AID 1963594); note: nearly all actives have a fitted effect of over 35% in size
Chain of D(2) dopamine receptor (Homo sapiens) (P14416 whole entry, looked up): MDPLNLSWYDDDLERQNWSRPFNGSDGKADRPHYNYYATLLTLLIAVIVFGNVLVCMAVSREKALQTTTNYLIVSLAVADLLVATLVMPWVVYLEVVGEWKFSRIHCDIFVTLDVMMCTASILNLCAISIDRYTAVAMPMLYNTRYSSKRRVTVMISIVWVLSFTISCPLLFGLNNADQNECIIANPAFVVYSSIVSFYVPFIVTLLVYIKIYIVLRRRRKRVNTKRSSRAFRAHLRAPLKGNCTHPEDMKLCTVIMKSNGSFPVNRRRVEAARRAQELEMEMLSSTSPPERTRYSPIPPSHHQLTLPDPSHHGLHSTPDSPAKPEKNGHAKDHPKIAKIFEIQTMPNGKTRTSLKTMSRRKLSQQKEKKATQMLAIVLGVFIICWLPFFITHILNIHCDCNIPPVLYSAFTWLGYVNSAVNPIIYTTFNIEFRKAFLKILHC
Procedure, shortened: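 HEK293 cells stably expressing human DRD2, pre-treated with PDE inhibitor Ro20-1724 (0.1 mM final) and compound 10 min at room temperature, then stimulated with NKH477 (200nM […]) for 30 min. cAMP read by HTRF (665/620 nm).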

[20] = target: D(2) dopamine receptor (Homo sapiens) (UniProt P14416); assay: Dopamine D2 receptor (DRD2) small molecule antagonists, cell-based qHTS assay (AID 1963595; active = well fitted inhibition curve with a large enough effect in the signal ratio in the repeat runs, with a control signal flat; the % refers to the signal ratio)
Procedure, shortened: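 Human DRD2 antagonist qHTS measuring cAMP by HTRF. The cells are exposed to compound for 10 min, then to NKH477 (200 nM) and quinpirole (12 nM) for 30 min at RT, with Ro20-1724 (0.1 mM) present throughout.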
% is set by controls: 0 for no effect and ±100 for the full control effect.

COC(=O)[C@H](Cc1ccccc1)NC(=O)[C@@H](N)CC(=O)O (H-Asp-Phe-OMe)
inactive: Potency [1] | Potency [2] | Potency [3] | Potency [4] | Potency [5] | Potency [6] | Potency [7] | Potency [8] | Potency [9] | Potency [10] | Potency [11] | Potency [12] | Potency [13] | Potency [14] | Potency [15] | Potency [16] | Potency [17]

Cc1ccc(S(=O)(=O)O)cc1
inactive: Potency [18] | Potency [1] | Potency [2] | Potency [3] | Potency [6] | Potency [7] | Potency [8] | Potency [10] | Potency [11] | Potency [12] | Potency [13] | Potency [14] | Potency [15] | Potency [16] | Potency [17] | Potency [19] | Potency [20]

Nc1cc([N+](=O)[O-])ccc1C(=O)O
inactive: Potency [18] | Potency [1] | Potency [2] | Potency [3] | Potency [5] | Potency [6] | Potency [7] | Potency [8] | Potency [9] | Potency [10] | Potency [12] | Potency [13] | Potency [14] | Potency [15] | Potency [16] | Potency [19]

CCc1cc(C(N)=S)ccn1
inactive: Potency [18] | Potency [1] | Potency [2] | Potency [3] | Potency [4] | Potency [6] | Potency [7] | Potency [8] | Potency [9] | Potency [10] | Potency [12] | Potency [13] | Potency [14] | Potency [15] | Potency [16] | Potency [17] | Potency [19] | Potency [20]

O=S(=O)(O)NC1CCCCC1
inactive: Potency [18] | Potency [1] | Potency [2] | Potency [6] | Potency [7] | Potency [8] | Potency [10] | Potency [11] | Potency [12] | Potency [13] | Potency [14] | Potency [15] | activation [17] -21.4% [at 19 µM] | Potency [19] | Potency [20]

Cc1cc(=O)[nH]c(=S)[nH]1
inactive: Potency [18] | Potency [1] | Potency [2] | Potency [3] | Potency [5] | Potency [7] | Potency [8] | Potency [9] | Potency [10] | Potency [11] | Potency [12] | Potency [13] | Potency [14] | Potency [15] | Potency [16] | Potency [17] | Potency [19] | Potency [20]
